Bioassay records (PubChem)
Compounds with a hit are over-represented: about 19% of the library has one in this group of screens.
ASM inhibitor = blocks human secretory acid sphingomyelinase; P17405; placental ASM, HMU-PC fluorogenic substrate, 60 min; Potency, µM (highest dose often 57.5 µM), inactives show top-dose activity change, negative = inhibition, hits mostly inhibitors; hit rate 0.006% among 340,000; note: potency is the fitted concentration of half-maximal effect
Target sequence (P17405 47-631 limits assumed): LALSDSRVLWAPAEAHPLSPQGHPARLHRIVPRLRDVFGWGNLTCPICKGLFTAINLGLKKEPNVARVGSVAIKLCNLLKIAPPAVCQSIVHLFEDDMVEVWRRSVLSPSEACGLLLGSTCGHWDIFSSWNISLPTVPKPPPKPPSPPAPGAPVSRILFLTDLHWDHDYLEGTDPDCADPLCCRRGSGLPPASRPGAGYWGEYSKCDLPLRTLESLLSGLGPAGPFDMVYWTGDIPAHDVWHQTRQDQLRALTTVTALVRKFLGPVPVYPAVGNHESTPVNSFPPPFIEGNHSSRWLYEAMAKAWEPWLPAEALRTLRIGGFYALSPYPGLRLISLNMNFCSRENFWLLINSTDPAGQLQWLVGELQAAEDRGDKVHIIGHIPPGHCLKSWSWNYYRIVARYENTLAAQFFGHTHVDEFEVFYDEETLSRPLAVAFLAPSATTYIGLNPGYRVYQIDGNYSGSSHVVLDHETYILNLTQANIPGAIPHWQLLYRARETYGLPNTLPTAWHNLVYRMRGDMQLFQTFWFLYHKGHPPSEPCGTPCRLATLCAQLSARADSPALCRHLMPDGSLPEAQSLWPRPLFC
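qHTS format. ASM enzyme prepared from human placenta hydrolyses the fluorogenic substrate HMU-PC0 (9 uM final) over 60 min at 37 °C after a 10 min compound preincubation.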
HepG2 viability = counter-screen for TGF-b inhibitors: cytotoxicity in HepG2 cells. Potency, µM (doses to about 46.1 µM), without a hit: top-dose activity change, negative = cytotoxicity, hits mostly cytotoxic. AID 588856. hit rate 0.76% among 410,000. HepG2 CAGA-GFP viability, ATP luminescence, 18 h; note: potency is the fitted concentration of half-maximal effect
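HepG2 CAGA-GFP cells (1000/well, DMEM with 1% FBS) received compound, then TGF-beta at 500 pg/mL final, and were incubated 18 hours at 37 degrees C. Viability was read by CellTiter-Glo luminescence. Media-only wells were set as complete cell-killing and DMSO as no toxicity.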
TGFb inhibitor = inhibitors of TGF-b signaling | AID 588855 | HepG2 CAGA-GFP TGF-b/SMAD3 reporter, GFP fluorescence, 18 h; TGF-beta stimulated, 500 pg/mL final | hit rate 1.2% among 410,000 | Potency, µM (titrated, usually from 46.1 µM), for inactives: top-dose activity, negative = inhibition, most hits filed as inhibitors; note: potency is the fitted concentration of half-maximal effect; % is set by controls: 0 for no effect and ±100 for the full control effect; nearly all actives have a fitted effect of over 65% in size
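First, reporter cells (HEPG2 CAGA-GFP) rested 2 h at 37 degrees C. Next, compounds were pinned in and TGF-beta added to 500 pg/mL final. After 18 h, GFP was imaged per cell and summed per well.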
TDP1 cell CPT = growth inhibition of DT40 Tdp1-/-;hTDP1 cells with camptothecin (screen for TDP1 inhibitors); chicken DT40 Tdp1-/-;hTDP1 cells + 20 nM CPT, ATP luminescence, 48 h; Potency, µM (series often up to 46.2 µM), for inactives: top-dose activity change, negative = growth inhibition, hits mostly inhibitors; hit rate 12% among 420,000; AID 686979; note: potency is the fitted concentration of half-maximal effect; % is set by controls: 0 for no effect and ±100 for the full control effect; nearly all actives have a fitted effect of over 55% in size
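Cell growth measured by CellTiter-Glo luminescence after a minimum 48 h, 37 C compound exposure with 20 nM CPT in Tdp1-knockout DT40 cells stably expressing hTDP1, seeded 400/well; qHTS titration format.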
IL1B secr inh = inhibitors of inflammasome signaling (IL-1 beta secretion); THP-1 LPS/ATP IL-1B secretion, AlphaLISA, 16 h; active compounds read low; activity change, % at 57.5 µM; hit rate 4.7% among 360,000; AID 743279; in the data active = activity change below about -50%; inconclusive = mostly about -30% to -49%; note: % is set by controls: 0 for no effect and ±100 for the full control effect
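Secreted IL-1B measured by AlphaLISA bead assay after 16 h compound exposure of THP-1 cells; compounds (final up to 57.5 uM) added 1 h before LPS (250 ng/mL) and ATP (1.25 mM) stimulation; lower signal means less secretion.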
TDP1 cell noCPT = qHTS for Inhibitors of human tyrosyl-DNA phosphodiesterase 1 (TDP1): qHTS in cells in absence of CPT | DT40 Tdp1-/- hTDP1 cells, no CPT, ATP luminescence, 48 h | Potency, µM (highest dose often 46.2 µM), for the others: at the highest dose activity change, negative = growth inhibition, hits mostly inhibitors | hit rate 15% among 420,000; note: potency is the fitted concentration of half-maximal effect; % is set by controls: 0 for no effect and ±100 for the full control effect; nearly all actives have a fitted effect of over 55% in size
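Compound effects on proliferation are scored in DT40 Tdp1-/-;hTDP1 cells in the absence of CPT. ATP levels (CellTiter-Glo luminescence) are recorded after a ≥48 hr, 37 °C incubation.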
The depositor's hits bear a star. Unless noted, calls come from the whole dose curve; as a rule, active = well fitted curve in the direction sought with a large enough effect; inconclusive = small, poorly fitted or top-dose-only effect, or another doubt; inactive = no such curve, though single readings can be large; an effect the other way counts as inactive or inconclusive.

What do the screens show for `Cn1nc(C(F)(F)F)c(C#N)c1N1CCN(c2ccc(F)cc2)CC1`?
ASM inhibitor: 1%; HepG2 viability: -31%; TGFb inhibitor: -1%; TDP1 cell CPT: inconclusive; IL1B secr inh: -12; TDP1 cell noCPT: 21µM*

How did Cc1c(C(=O)NCc2ccc3c(c2)OCCO3)sc(=O)n1Cc1ccccc1C#N do in these assays?
HepG2 viability: 4%; TGFb inhibitor: 1%; TDP1 cell CPT: inconclusive; IL1B secr inh: -15; TDP1 cell noCPT: 16µM*

What do the screens show for `COc1ccc(S(=O)(=O)N2CCC(C(=O)NC3CCCCC3)CC2)cc1C`?
ASM inhibitor: -22%; HepG2 viability: -5%; TGFb inhibitor: inconclusive; TDP1 cell CPT: 1%; IL1B secr inh: -4; TDP1 cell noCPT: -20%

What do the screens show for `Cc1cc2nc3c(=O)n(CCc4ccccc4)c(=O)[nH]c3nc2cc1N`?
ASM inhibitor: -6%; HepG2 viability: -29%; TGFb inhibitor: 83%; TDP1 cell CPT: -22%; IL1B secr inh: inconclusive; TDP1 cell noCPT: 21µM*

What do the screens show for `CCC(c1nnnn1-c1c(C)cccc1C)N1CCN(c2ccc(C(F)(F)F)cc2[N+](=O)[O-])CC1` (stereo not drawn)?
TDP1 cell CPT: inconclusive; IL1B secr inh: inconclusive; TDP1 cell noCPT: -58%

How did Cc1ccc(C2c3[nH]c4ccccc4c3CCN2C(=O)CCC2CCCC2)cc1 (stereo not drawn) do in these assays?
HepG2 viability: -23%; TGFb inhibitor: -25%; TDP1 cell CPT: 16µM*; TDP1 cell noCPT: inconclusive

How did O=C(Nc1cccc(C(F)(F)F)c1)C1CCCN1S(=O)(=O)c1cccc2cccnc12 (stereo not drawn) do in these assays?
ASM inhibitor: -4%; HepG2 viability: -19%; TGFb inhibitor: -4%; TDP1 cell CPT: 23µM*; IL1B secr inh: -7; TDP1 cell noCPT: 16µM*

How did Cc1cc(C)n(CC(C)NC(=O)c2cc(COc3ccc(F)c(F)c3)on2)n1 (stereo not drawn) do in these assays?
ASM inhibitor: -1%; HepG2 viability: -26%; TGFb inhibitor: -18%; TDP1 cell CPT: inconclusive; IL1B secr inh: -7; TDP1 cell noCPT: 16µM*

Results for COc1cc2[nH]c(=O)n(CCCCCC(=O)N3CCN(c4ccc(Cl)cc4)CC3)c(=O)c2cc1OC ?
HepG2 viability: 0%; TGFb inhibitor: 7%; TDP1 cell CPT: inconclusive; TDP1 cell noCPT: 7.3µM*

Results for O=C(Nc1ccccc1)C12CC3CC(C1)CC(n1cnc([N+](=O)[O-])n1)(C3)C2 ?
ASM inhibitor: 1%; HepG2 viability: -8%; TGFb inhibitor: -22%; TDP1 cell CPT: -6%; IL1B secr inh: 22; TDP1 cell noCPT: -2%

Results for O=C(O)c1ccc(N=Nc2c(O)[nH]c3ccccc23)cc1 ?
ASM inhibitor: -14%; HepG2 viability: -53%; TGFb inhibitor: -2%; TDP1 cell CPT: inconclusive; IL1B secr inh: 13; TDP1 cell noCPT: inconclusive

Results for CCOc1ccc(Br)cc1S(=O)(=O)Nc1ccc(NC(=O)c2ccccc2C)cc1 ?
ASM inhibitor: -1%; HepG2 viability: -2%; TGFb inhibitor: 19%; TDP1 cell CPT: -14%; IL1B secr inh: -2; TDP1 cell noCPT: -12%

How did Cc1sc2nc(SCC(=O)N3CC(C)OC(C)C3)n(C)c(=O)c2c1C (stereo not drawn) do in these assays?
ASM inhibitor: 6%; HepG2 viability: 16%; TGFb inhibitor: -2%; TDP1 cell CPT: inconclusive; IL1B secr inh: 10; TDP1 cell noCPT: 13µM*

Results for Cc1ccc(-c2nnc(Nc3ccc(CC(N)=O)cc3)c3ccccc23)cc1 ?
ASM inhibitor: 1%; HepG2 viability: -47%; TGFb inhibitor: 13µM*; TDP1 cell CPT: -2%; IL1B secr inh: inconclusive; TDP1 cell noCPT: 3%
